# Screening results from PubChem BioAssay.
# Compounds with a hit are over-represented: about 19% of the library has one in this group of screens.
# HT1080 IDH1KD tx: qHTS for induction of synthetic lethality in tumor cells producing 2HG: qHTS for the HT-1080-IDH1KD cell line; HT-1080 IDH1 knockdown viability, ATP luminescence, 48 h; Potency, µM (titrated, usually from 46.1 µM), for inactives: at the top dose activity, negative = toxicity, hits mostly cytotoxic; actives 2% (n = 360,000); AID 686971, 2013;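 note: potency is the fitted concentration of half-maximal effect; 0% = DMSO wells and -100% = cell-free medium wells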
#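 In this qHTS, HT-1080 cells depleted of IDH1 are exposed for 48 h at 37 °C to compound titrations. Toxicity is scored from CellTiter-Glo luminescence, with DMSO as full viability and medium alone as none.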
# TDP1 cell noCPT: qHTS for Inhibitors of human tyrosyl-DNA phosphodiesterase 1 (TDP1): qHTS in cells in absence of CPT; DT40 Tdp1-/- hTDP1 cells, no CPT, ATP luminescence, 48 h; Potency, µM (doses to about 46.2 µM), for inactives: at the top dose activity change, negative = growth inhibition, hits mostly inhibitors; actives 15% (n = 420,000); note: potency is the fitted concentration of half-maximal effect; nearly all actives have a fitted effect of over 55% in size
#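 Chicken DT40 Tdp1-/- cells stably complemented with human TDP1 were seeded at 400 cells/well with DMSO in place of 20 nM camptothecin. After compound pinning, cells grew at least 48 hr at 37 °C; viability read by CellTiter-Glo luminescence.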
# TDP1 cell CPT: qHTS for Inhibitors of human tyrosyl-DNA phosphodiesterase 1 (TDP1): qHTS in cells in presence of CPT | chicken DT40 Tdp1-/-;hTDP1 cells + 20 nM CPT, ATP luminescence, 48 h | Potency, µM (doses to about 46.2 µM), without a hit: at the highest dose activity change, negative = growth inhibition, usual class: inhibitors | actives 12% (n = 420,000); note: potency is the fitted concentration of half-maximal effect; nearly all actives have a fitted effect of over 55% in size
#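 Chicken DT40 Tdp1-/- cells stably complemented with human TDP1 were seeded at 400 cells/well in medium containing 20 nM camptothecin, exposed to pin-transferred compounds, and grown at 37 °C for at least 48 hr. Viability was read as ATP luminescence.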
# IL1B secr inh: qHTS for Inhibitors of Inflammasome Signaling: IL-1-beta AlphaLISA Primary Screen; actives 4.7% (n = 360,000); activity change, % at 57.5 µM; THP-1 LPS/ATP IL-1B secretion, AlphaLISA, 16 h; active compounds read low; in the data active = activity change below about -50%; inconclusive = mostly about -30% to -49%
#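 Secreted IL-1B measured by AlphaLISA bead assay after 16 h compound exposure of THP-1 cells; compounds (final up to 57.5 uM) added 1 h before LPS (250 ng/mL) and ATP (1.25 mM) stimulation; lower signal means less secretion.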
# ELG1 repair inh: qHTS screen for small molecules that inhibit ELG1-dependent DNA repair in human embryonic kidney (HEK293T) cells expressing luciferase-tagged ELG1; HEK293T ELG1-luciferase reporter, luminescence, 16 h; DNA damage induced by 5-fluorouridine; Potency, µM (highest dose often 46.1 µM), without a hit: top-dose activity change, negative = inhibition, most hits filed as inhibitors; actives 2.3% (n = 330,000); AID 504467, 2011; note: potency is the fitted concentration of half-maximal effect; nearly all actives have a fitted effect of over 55% in size
#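 Quantitative HTS, concentration-response format. 2,000 cells/well co-treated with 5-fluorouridine and compound, 16 hr in 5% CO2 at 37 °C; ONE-Glo luminescence read after 30 min.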
# HT1080-NT tox: qHTS for induction of synthetic lethality in tumor cells producing 2HG: qHTS for the HT-1080-NT fibrosarcoma cell line; HT-1080-NT fibrosarcoma viability, CellTiter-Glo ATP luminescence, 48 h; Potency, µM (top dose mostly 46.1 µM), for the others: at the top dose activity, negative = less viability, most hits filed as cytotoxic; actives 1.6% (n = 360,000); AID 686970, 2013;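 note: NT is the 2HG producing partner of a matched IDH1 knockdown line; potency is the fitted concentration of half-maximal effect; 0% = DMSO-treated cells and -100% = media-only wells without cells; nearly all actives have a fitted effect of over 55% in size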
#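 A 48-hour cytotoxicity screen used HT-1080-NT cells plated 2 hours before compound delivery. ATP-based CellTiter-Glo luminescence measured viability, normalized to DMSO and no-cell controls.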
# * = called active by the depositor; u = inconclusive; x = no result given; [ ] = another dose, or the depositor's remark. Unless noted, calls come from the whole dose curve; as a rule, active = well fitted curve in the direction sought with a large enough effect; inconclusive = small, poorly fitted or top-dose-only effect, or another doubt; inactive = no such curve, though single readings can be large; an effect the other way counts as inactive or inconclusive. Unless noted, % is set by controls: 0 for no effect and ±100 for the full control effect.
SMILES,HT1080 IDH1KD tx,TDP1 cell noCPT,TDP1 cell CPT,IL1B secr inh,ELG1 repair inh,HT1080-NT tox
Cc1ccc(C)c(NC(=O)C(=O)NCCc2csc(-c3cccc(F)c3)n2)c1,x,-12.8%,u,x,x,x
Cn1nccc1C(=O)NC1CCCc2c1cnn2-c1cc(F)cc(F)c1 (stereo unspecified),-3.8%,u,14.6µM*,0.0,u,-1.1%
Cc1ccc(SCC(=O)Nc2ccc(F)cc2[N+](=O)[O-])cc1C,12.2%,-26.2%,22.1%,15.5,1.3%,16.6%
COc1cccc(Cn2c(=O)c(-c3cccc(Cl)c3)nc3cncnc32)c1,x,-17.9%,-24.8%,x,x,x
CCc1nnc2c(N3CCN(c4cc(Cl)ccc4C)CC3)nc3ccccc3n12,x,-13.4%,-4.6%,x,x,x
CCCC(=O)O[C@@H]1C[C@@H](C)N(C(=O)c2ccccc2)c2ccc(C)cc21,-15.4%,20.6µM*,20.6µM*,-3.0,1.8%,-10.4%
CCN(CC)CCNC(=O)c1cc(S(=O)(=O)N2CCc3ccccc32)cn1C,1.5%,-2.2%,u,2.5,u,-19.1%
CCN1CCN(C(=O)c2ccccc2N(Cc2ccccc2)S(=O)(=O)c2ccc(C)cc2)CC1,-11.3%,16.4µM*,u,-67.6*,0.0%,-16.8%
COC(=O)c1cc(NC(=O)c2oc(=O)c3ccccc3c2-c2ccccc2)cc(C(=O)OC)c1,x,14.0%,8.6%,x,x,x
O=C(NCCc1ccco1)C(=O)NCC1OCCCN1S(=O)(=O)c1ccc(F)cc1 (stereo unspecified),-1.2%,14.6%,-24.2%,-7.0,-1.4%,-3.4%
COc1ccc(C(CNC(=O)c2oc3cc(C)c(Cl)cc3c2C)N2CCCCC2)cc1 (stereo unspecified),0.5%,u,13µM*,22.8,-4.4%,8.7%
CN1CCC(N(C)C(=O)c2ccc(Cl)c(S(=O)(=O)N3CCc4ccccc43)c2)CC1,-23.7%,u,u,-50.1*,0.1%,-25.2%
COc1ccc(C(=O)COC(=O)c2cnc(C)cn2)cc1OC,-4.0%,21.6%,-12.7%,0.0,-9.3%,-2.7%
CC(=O)Nc1ccccc1OCC(=O)c1cc(C)n(Cc2cccs2)c1C,2.59µM*,1.46µM*,1.84µM*,-12.7,u,-13.2%
COc1cccc(C2(c3cccc(OC)c3)CC2C(=O)Nc2ccccc2Cl)c1 (stereo unspecified),20.6µM*,23.1µM*,u,10.5,u,u
O=C(NCC1CCCO1)C1CCCN(S(=O)(=O)c2ccc(Cl)cc2)C1 (stereo unspecified),-0.9%,-6.7%,9.0%,32.0,-2.7%,9.2%
Cc1c(C(=O)N/N=C/c2cccnc2)sc(N)c1C#N,-6.4%,-26.1%,-18.4%,-62.8*,u,0.6%
C=C1C(=O)OC2C[C@@]3(C)CCCC(=C)[C@@H]3CC12 (stereo partly specified),x,23.7µM*,26.6µM*,x,x,x
CCOC(=O)CCCCCC(=O)Nc1ccc2c(c1)C(=O)N([C@H](C)CO)C[C@H](C)[C@@H](CN(C)C(=O)Nc1ccccc1)OCCCC[C@@H](C)O2,-2.7%,u,u,38.6,x,3.0%
CCOC(=O)c1cc([N+](=O)[O-])sc1NC(=O)c1ccc(S(=O)(=O)N2CC3(C)CC2CC(C)(C)C3)cc1 (stereo unspecified),-10.4%,2.59µM*,2.31µM*,56.2,u,5.0%
CCN(CC)CCNC(=O)c1cnn(-c2nccc(-c3cc4ccccc4o3)n2)c1C,x,u,0.1%[9.04 µM],x,x,x
CC1(C)CC(=O)C2=C(C1)N1C(=C(C#N)C2c2ccc(Cl)cc2)N=C(N)c2ccccc21 (stereo unspecified),u,20.6µM*,u,u,-26.1%,u
CCc1c(C(=O)NCCc2cccc(C)c2)[nH]c(C)c1C(C)=O,u,10.3µM*,16.4µM*,-29.8,22.0%,-28.4%
CCOc1ccc(S(=O)(=O)N2CCN(C(=O)c3ccc(C)c(S(=O)(=O)N4CCOCC4)c3)CC2)cc1,-9.6%,18.4µM*,25.9µM*,-4.0,u,-9.1%
CC1CCN(C(=O)c2cc(S(=O)(=O)N3CCOCC3)ccc2N2CCCC2)CC1,-5.3%,u,-19.2%,-28.7,12.4%,-0.6%
SMILES,HT1080 IDH1KD tx,TDP1 cell noCPT,TDP1 cell CPT,IL1B secr inh,ELG1 repair inh,HT1080-NT tox
O=C(NCC1COc2ccccc2O1)c1cccc(S(=O)(=O)N2CCN(c3ccccc3)CC2)c1 (stereo unspecified),-18.9%,20.6µM*,18.4µM*,-3.9,u,-10.2%
CCOc1ccc(S(=O)(=O)N2CCC(C(=O)NCc3cccnc3)CC2)cc1C,0.8%,-27.8%,-23.6%,0.9,-5.4%,-23.5%
CCOC(=O)c1ccccc1NC(=O)CN(c1ccccc1OC)S(=O)(=O)c1ccc(C)cc1,x,11.6µM*,u,x,x,x
COc1ccc2c(c1)sc(N)[n+]2Cc1cc(C)cc2cccnc12,5.17µM*,2.59µM*,4.61µM*,-52.1*,u,u
CC(=O)C1(C)CC2(CC(C)(C)OC2=O)C(=O)O1 (stereo unspecified),x,2.1%[9.04 µM],7.0%[9.04 µM],x,x,x
Cc1nn(CCC(=O)NNC(=S)NCC(C)C)c(C)c1Br,1.26µM*,6.51µM*,7.31µM*,12.2,-6.5%,1.12µM*
CC1(C)CC2CC(C)(CN2S(=O)(=O)c2ccc(C(=O)Nc3ccc(S(=O)(=O)N4CCOCC4)cc3)cc2)C1 (stereo unspecified),u,5.17µM*,3.66µM*,37.5,16.1%,u
N#CC1=C(N)C2=CCCC[C@H]2[C@H](c2ccc(Br)cc2)C1(C#N)C#N,-5.0%,u,u,-95.2*,16.8%,-4.4%
COCCCNC(=S)NNC(=O)Cn1nc(C)c(Br)c1C,16.7%,-3.5%,1.5%,17.6,4.0%,14.9%
Cn1nc(-c2ccccc2F)c2cc(C(=O)NCCc3ccc(Cl)cc3)sc21,x,16.4µM*,u,x,x,x
